For part of these data: Potency and affinity values are given separately. Activity calls are given as the source filed them. How the calls were made is not given here.
molecular target: Plasmodium falciparum protein kinase 6 (PK6, PF3D7_1337100) (UniProt Q8IDW1); experiment: PfPK6 kinase inhibitors, biochemical, TCAMS library (AID 1159586); details: recombinant PfPK6, Kinase-Glo ATP depletion luminescence
Sequence (Q8IDW1 1-305): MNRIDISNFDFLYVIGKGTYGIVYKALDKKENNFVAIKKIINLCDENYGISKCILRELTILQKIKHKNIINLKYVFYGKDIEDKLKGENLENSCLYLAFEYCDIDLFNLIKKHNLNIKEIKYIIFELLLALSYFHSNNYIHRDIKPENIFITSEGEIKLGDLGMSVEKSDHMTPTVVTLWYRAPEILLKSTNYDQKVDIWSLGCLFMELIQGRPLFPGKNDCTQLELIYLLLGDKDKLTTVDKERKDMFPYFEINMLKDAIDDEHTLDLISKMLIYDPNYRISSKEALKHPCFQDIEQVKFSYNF

outcome, inactive:
Cn1c(Nc2cc(C(C)(C)C)on2)nc2cc(Nc3ccnc(Nc4cccc(CS(C)(=O)=O)c4)n3)ccc21
CN(C)CCN(C)Cc1ccc(-c2ccc3c(Nc4ccc(Oc5ccccc5)cc4)ccnc3c2)o1
O=C(NCCCN1CCOCC1)c1cccc(Nc2nccc(Nc3ccc(Oc4ccccc4)cc3)n2)c1
COc1ccc(-c2cnc3ccc(NC4CCC(O)CC4)nn23)cn1 (stereo not drawn)
COCCNCc1cccc(-c2ccc3c(Nc4ccc(Oc5ccccc5)cc4)ccnc3c2)c1
CC(C)(CNC(=O)[C@H]1CCCN1)c1nc(-c2ccc(Cl)c(O)c2)c(-c2ccncc2)[nH]1
CC(C)(CNCc1ccc(Cl)cc1)c1nc(-c2ccc(Cl)c(O)c2)c(-c2ccncc2)[nH]1
Nc1ncc(-c2cn[nH]c2)cc1-c1nc2ncc(Cl)cc2[nH]1
CN1CCN(Cc2cccc(Nc3nccc(Nc4ccc(Oc5ccccc5)cc4)n3)c2)CC1
CC(C)(CNCc1ccc(Cl)c(Cl)c1)c1nc(-c2ccc(Cl)c(O)c2)c(-c2ccncc2)[nH]1
O=C(NCCN1CCCCC1)c1ccc(Nc2nccc(Nc3ccc(Oc4ccccc4)cc3)n2)cc1
COc1cc2nccc(Nc3ccc(Oc4ccccc4)cc3)c2cc1OC
COc1ccc(CNCC(C)(C)c2nc(-c3ccc(Cl)c(O)c3)c(-c3ccncc3)[nH]2)cc1
COCCNCc1ncsc1-c1ccc2c(Nc3cc(O)c(Cl)cc3F)ccnc2c1
Nc1ncc(-c2cn[nH]c2)cc1-c1nc2ccc(F)cc2[nH]1
CC(C)(CNC(=O)C1CCN(Cc2ccoc2)CC1)c1nc(-c2ccc(Cl)c(O)c2)c(-c2ccncc2)[nH]1
Cc1ccc(O)cc1Nc1ccnc2cc(-c3cccc(CNCCS(C)(=O)=O)c3)ccc12
CC(C)(CN)c1nc(-c2ccc(Cl)c(O)c2)c(-c2ccnc(N)n2)[nH]1
CN(C)CCNCc1nc(-c2ccc3c(Nc4ccc(Oc5ccccc5)cc4)ccnc3c2)cs1
CNCC(C)(C)c1nc(-c2ccc(Cl)c(O)c2)c(-c2ccncc2)[nH]1
CC(C)(CNCCOc1ccc(Cl)cc1)c1nc(-c2ccc(Cl)c(O)c2)c(-c2ccnc(N)n2)[nH]1
CS(=O)(=O)Nc1cccc(-c2cnc3[nH]cc(-c4cccc(CN)c4)c3c2)c1
CN1CCN(c2ccc(Nc3ncc(Cl)c(Nc4cccnc4C(N)=O)n3)cc2)CC1
CNC(=O)c1ccccc1Nc1nc(Nc2ccc(C(=O)O)cc2)ncc1Cl
CN1CCC=C(C(=O)NCC(C)(C)c2nc(-c3ccc(Cl)c(O)c3)c(-c3ccncc3)[nH]2)C1
CC(C)(CNC(=O)C1CCN(CCOc2ccc(Cl)cc2)CC1)c1nc(-c2ccc(Cl)c(O)c2)c(-c2ccncc2)[nH]1
Oc1cccc(-c2cnc3ccc(NCc4ccc(F)cc4)nn23)c1
CC(C)(CNC(=O)[C@H]1CCCCN1)c1nc(-c2ccc(Cl)c(O)c2)c(-c2ccncc2)[nH]1
CS(=O)(=O)Cc1ccc(Nc2nccc(-c3c(-c4cccc(NC(=O)c5c(F)cccc5F)c4)nn4ncccc34)n2)cc1
O=c1[nH]ccc2nc(N[C@@H]3CCNC3)nc(Nc3ccc4c(c3)S(=O)(=O)CC4)c12
CS(=O)(=O)CCNCc1cccc(-c2ccc3c(Nc4cc(O)c(Cl)cc4F)ccnc3c2)c1
Cc1cc(F)ccc1-c1nc(Nc2ccncc2)c2ccn(C)c2n1
CN(C)CCN(C)Cc1nc(-c2ccc3c(Nc4ccc(Oc5ccccc5)cc4)ccnc3c2)cs1
COc1ccc(C(=O)NCC(C)(C)c2nc(-c3ccc(Cl)c(O)c3)c(-c3ccncc3)[nH]2)cc1OCCN(C(C)C)C(C)C
Cc1cccc2[nH]c(-c3cc(-c4cn[nH]c4)cnc3N)nc12
c1cncc(Oc2ccc(Nc3ccnc4cc(-c5cccc(CNCCN6CCOCC6)c5)ccc34)cc2)c1
CC(C)(CNCc1ccc(F)c(F)c1)c1nc(-c2ccc(Cl)c(O)c2)c(-c2ccnc(N)n2)[nH]1
CN(C)Cc1ccc(-c2ccc3c(Nc4ccc(Oc5ccccn5)cc4)ccnc3c2)o1
COc1ccc(-c2cnc3[nH]cc(-c4ccncc4)c3c2)cc1OC

molecular target: Protein kinase 7 (PK7), Plasmodium falciparum 3D7 (PF3D7_0213400) (UniProt Q7YTF7); experiment: inhibition of Plasmodium PK7 catalytic activity – biochemical, TCAMS antimalarial set, Kinase-Glo luminescence (AID 1159587); details: recombinant PfPK7, Kinase-Glo ATP depletion luminescence
Sequence (Q7YTF7 1-343): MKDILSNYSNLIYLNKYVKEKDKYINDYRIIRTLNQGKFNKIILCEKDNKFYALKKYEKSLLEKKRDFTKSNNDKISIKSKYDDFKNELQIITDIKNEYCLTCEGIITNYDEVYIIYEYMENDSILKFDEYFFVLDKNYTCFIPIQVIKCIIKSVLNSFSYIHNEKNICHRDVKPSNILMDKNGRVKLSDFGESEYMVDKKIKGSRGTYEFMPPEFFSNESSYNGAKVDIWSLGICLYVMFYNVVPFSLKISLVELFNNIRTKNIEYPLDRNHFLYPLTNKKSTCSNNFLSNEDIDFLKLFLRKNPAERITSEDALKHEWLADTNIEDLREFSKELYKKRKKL

outcome, inactive:
Cn1c(Nc2cc(C(C)(C)C)on2)nc2cc(Nc3ccnc(Nc4cccc(CS(C)(=O)=O)c4)n3)ccc21
CN(C)CCN(C)Cc1ccc(-c2ccc3c(Nc4ccc(Oc5ccccc5)cc4)ccnc3c2)o1
O=C(NCCCN1CCOCC1)c1cccc(Nc2nccc(Nc3ccc(Oc4ccccc4)cc3)n2)c1
COc1ccc(-c2cnc3ccc(NC4CCC(O)CC4)nn23)cn1 (stereo not drawn)
COCCNCc1cccc(-c2ccc3c(Nc4ccc(Oc5ccccc5)cc4)ccnc3c2)c1
CC(C)(CNC(=O)[C@H]1CCCN1)c1nc(-c2ccc(Cl)c(O)c2)c(-c2ccncc2)[nH]1
CC(C)(CNCc1ccc(Cl)cc1)c1nc(-c2ccc(Cl)c(O)c2)c(-c2ccncc2)[nH]1
Nc1ncc(-c2cn[nH]c2)cc1-c1nc2ncc(Cl)cc2[nH]1
CN1CCN(Cc2cccc(Nc3nccc(Nc4ccc(Oc5ccccc5)cc4)n3)c2)CC1
CC(C)(CNCc1ccc(Cl)c(Cl)c1)c1nc(-c2ccc(Cl)c(O)c2)c(-c2ccncc2)[nH]1
O=C(NCCN1CCCCC1)c1ccc(Nc2nccc(Nc3ccc(Oc4ccccc4)cc3)n2)cc1
COc1cc2nccc(Nc3ccc(Oc4ccccc4)cc3)c2cc1OC
COc1ccc(CNCC(C)(C)c2nc(-c3ccc(Cl)c(O)c3)c(-c3ccncc3)[nH]2)cc1
COCCNCc1ncsc1-c1ccc2c(Nc3cc(O)c(Cl)cc3F)ccnc2c1
Nc1ncc(-c2cn[nH]c2)cc1-c1nc2ccc(F)cc2[nH]1
CC(C)(CNC(=O)C1CCN(Cc2ccoc2)CC1)c1nc(-c2ccc(Cl)c(O)c2)c(-c2ccncc2)[nH]1
Cc1ccc(O)cc1Nc1ccnc2cc(-c3cccc(CNCCS(C)(=O)=O)c3)ccc12
CC(C)(CN)c1nc(-c2ccc(Cl)c(O)c2)c(-c2ccnc(N)n2)[nH]1
CN(C)CCNCc1nc(-c2ccc3c(Nc4ccc(Oc5ccccc5)cc4)ccnc3c2)cs1
CNCC(C)(C)c1nc(-c2ccc(Cl)c(O)c2)c(-c2ccncc2)[nH]1
CC(C)(CNCCOc1ccc(Cl)cc1)c1nc(-c2ccc(Cl)c(O)c2)c(-c2ccnc(N)n2)[nH]1
CS(=O)(=O)Nc1cccc(-c2cnc3[nH]cc(-c4cccc(CN)c4)c3c2)c1
CN1CCN(c2ccc(Nc3ncc(Cl)c(Nc4cccnc4C(N)=O)n3)cc2)CC1
CNC(=O)c1ccccc1Nc1nc(Nc2ccc(C(=O)O)cc2)ncc1Cl
CN1CCC=C(C(=O)NCC(C)(C)c2nc(-c3ccc(Cl)c(O)c3)c(-c3ccncc3)[nH]2)C1
CC(C)(CNC(=O)C1CCN(CCOc2ccc(Cl)cc2)CC1)c1nc(-c2ccc(Cl)c(O)c2)c(-c2ccncc2)[nH]1
Oc1cccc(-c2cnc3ccc(NCc4ccc(F)cc4)nn23)c1
CC(C)(CNC(=O)[C@H]1CCCCN1)c1nc(-c2ccc(Cl)c(O)c2)c(-c2ccncc2)[nH]1
CS(=O)(=O)Cc1ccc(Nc2nccc(-c3c(-c4cccc(NC(=O)c5c(F)cccc5F)c4)nn4ncccc34)n2)cc1
O=c1[nH]ccc2nc(N[C@@H]3CCNC3)nc(Nc3ccc4c(c3)S(=O)(=O)CC4)c12
CS(=O)(=O)CCNCc1cccc(-c2ccc3c(Nc4cc(O)c(Cl)cc4F)ccnc3c2)c1
Cc1cc(F)ccc1-c1nc(Nc2ccncc2)c2ccn(C)c2n1
CN(C)CCN(C)Cc1nc(-c2ccc3c(Nc4ccc(Oc5ccccc5)cc4)ccnc3c2)cs1
COc1ccc(C(=O)NCC(C)(C)c2nc(-c3ccc(Cl)c(O)c3)c(-c3ccncc3)[nH]2)cc1OCCN(C(C)C)C(C)C
Cc1cccc2[nH]c(-c3cc(-c4cn[nH]c4)cnc3N)nc12
c1cncc(Oc2ccc(Nc3ccnc4cc(-c5cccc(CNCCN6CCOCC6)c5)ccc34)cc2)c1
CC(C)(CNCc1ccc(F)c(F)c1)c1nc(-c2ccc(Cl)c(O)c2)c(-c2ccnc(N)n2)[nH]1
CN(C)Cc1ccc(-c2ccc3c(Nc4ccc(Oc5ccccn5)cc4)ccnc3c2)o1
COc1ccc(-c2cnc3[nH]cc(-c4ccncc4)c3c2)cc1OC

Reference: PubChem BioAssay
